{"source": "PubChem BioAssay AID1159602", "about": "(The Scripps Research Institute Molecular Screening Center, 2016)", "note": "About 220 (1%) of roughly 22,000 compounds were called active. This excerpt belongs to a sample that is enriched for actives. A number with no mark means an inactive call. No stated cut-off is given here; in the data, active means inhibition above about 35%; inactive means the rest.", "data": [{"target": "Mitogen-activated protein kinase kinase kinase 5 (Homo sapiens) (UniProt Q99683)", "sequence (Q99683 whole entry, looked up)": "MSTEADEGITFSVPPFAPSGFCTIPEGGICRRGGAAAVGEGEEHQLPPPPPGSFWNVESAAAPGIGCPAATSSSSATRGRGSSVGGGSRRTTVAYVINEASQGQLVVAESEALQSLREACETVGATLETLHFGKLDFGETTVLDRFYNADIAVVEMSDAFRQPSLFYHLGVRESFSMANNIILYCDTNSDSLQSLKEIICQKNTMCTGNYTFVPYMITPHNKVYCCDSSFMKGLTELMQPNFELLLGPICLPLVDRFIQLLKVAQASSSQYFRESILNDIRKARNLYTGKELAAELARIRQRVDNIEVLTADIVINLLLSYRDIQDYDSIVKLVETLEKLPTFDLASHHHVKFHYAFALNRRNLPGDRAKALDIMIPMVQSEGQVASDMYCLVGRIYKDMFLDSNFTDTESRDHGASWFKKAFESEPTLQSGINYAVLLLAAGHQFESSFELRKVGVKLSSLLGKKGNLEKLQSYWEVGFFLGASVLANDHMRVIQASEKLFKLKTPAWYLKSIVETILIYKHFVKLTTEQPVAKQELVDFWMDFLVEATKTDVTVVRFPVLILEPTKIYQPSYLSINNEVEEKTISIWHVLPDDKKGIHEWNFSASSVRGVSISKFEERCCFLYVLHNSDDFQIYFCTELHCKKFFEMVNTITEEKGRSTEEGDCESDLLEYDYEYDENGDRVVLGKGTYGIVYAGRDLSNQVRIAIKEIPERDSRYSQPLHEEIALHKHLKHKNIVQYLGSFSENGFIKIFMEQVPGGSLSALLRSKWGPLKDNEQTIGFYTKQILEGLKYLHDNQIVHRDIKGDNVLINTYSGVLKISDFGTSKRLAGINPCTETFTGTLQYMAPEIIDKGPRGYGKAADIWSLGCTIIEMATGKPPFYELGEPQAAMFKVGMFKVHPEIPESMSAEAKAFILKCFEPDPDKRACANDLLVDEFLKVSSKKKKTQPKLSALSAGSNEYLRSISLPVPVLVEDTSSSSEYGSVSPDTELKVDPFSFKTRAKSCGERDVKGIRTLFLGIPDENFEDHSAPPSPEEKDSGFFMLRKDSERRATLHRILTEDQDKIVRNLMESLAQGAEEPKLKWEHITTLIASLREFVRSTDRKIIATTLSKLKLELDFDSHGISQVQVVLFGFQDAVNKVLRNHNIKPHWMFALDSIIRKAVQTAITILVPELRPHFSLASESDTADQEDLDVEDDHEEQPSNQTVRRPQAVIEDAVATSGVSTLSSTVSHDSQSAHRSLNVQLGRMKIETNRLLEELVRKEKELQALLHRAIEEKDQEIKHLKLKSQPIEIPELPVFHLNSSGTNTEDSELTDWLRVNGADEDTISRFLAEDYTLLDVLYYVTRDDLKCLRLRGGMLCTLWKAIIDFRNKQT", "test": "blockers of MAP3K5 kinase activity – biochemical, AlphaScreen, primary screen (AID 1159602);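 further: 0% = median of compound wells and 100% = no enzyme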", "details": "AlphaScreen MKK6 phosphorylation by ASK1, luminescence; at 7.44 µM; active compounds read high", "values": [{"smiles": "O=C1CCCN1CCCNc1nc(N2CCN(Cc3ccc4c(c3)OCO4)CC2)nc2c1ncn2-c1ccccc1", "inhibition": "14.4%"}, {"smiles": "CC(C)(C)OC(=O)N1CCC(CC(=O)Nc2ccnn2-c2cccc(C(=O)Nc3ccc(N4CCOCC4)cc3)c2)CC1", "inhibition": "7.81%"}, {"smiles": "COc1ccc(CCNc2cc(Nc3cc(OC)c(OC)c(OC)c3)nc(N)n2)cc1", "inhibition": "-1.19%"}, {"smiles": "CNC(=O)c1cc(F)ccc1Nc1cc(Nc2ccc3nc[nH]c3c2)ncc1C(F)(F)F", "inhibition": "-2.41%"}, {"smiles": "c1cnc(Nc2nc(NC3CC3)c3[nH]cnc3n2)cn1", "inhibition": "-8.13%"}, {"smiles": "CCCNc1nc(-c2cccc(C(C)=O)c2)ncc1C", "inhibition": "-6.63%"}, {"smiles": "CC(=O)Nc1ccc(NC(=O)c2csc(N3CCC(N4CCOCC4)CC3)n2)cc1", "inhibition": "14.1%"}, {"smiles": "Nc1nc(Nc2ccc(-n3ccnc3)cc2)cc(NC2CCN(Cc3ccccc3)CC2)n1", "inhibition": "18.2%"}, {"smiles": "Cc1cnc(Nc2cnccn2)nc1NCc1cccnc1", "inhibition": "-9.12%"}, {"smiles": "Nc1nc(N2CCN(c3ccccn3)CC2)nc2c1ncn2-c1ccsc1", "inhibition": "1.87%"}, {"smiles": "Cc1cccc(CC(=O)Nc2cnn(-c3cccc(C(=O)Nc4ccc(N5CCOCC5)cc4)c3)c2)c1", "inhibition": "16.2%"}, {"smiles": "CC(=O)c1cccc(-c2nc3ccc(C(=O)NC4CCN(Cc5ccccc5)CC4)cc3s2)c1", "inhibition": "-0.28%"}, {"smiles": "O=C(NC1CC1)c1ccc(-c2ccc(C(=O)NCc3cccc(C(F)(F)F)c3)s2)cc1", "inhibition": "4.99%"}, {"smiles": "O=C(NC1CC1)c1ccc(-c2nc(NC3CC3)c3ncn(C4CCCCC4)c3n2)cc1", "inhibition": "-4.59%"}, {"smiles": "COc1ccc(CCNc2cc(-c3ccc(OC)cc3)nc(N)n2)cc1", "inhibition": "-5.04%"}, {"smiles": "CCCN1CCN(c2c(Cl)cccc2NC(=O)Nc2ccc(Br)cc2)CC1", "inhibition": "-17.3%"}, {"smiles": "O=C(NCCN1CCOCC1)c1csc(N2CCC(N3CCOCC3)CC2)n1", "inhibition": "-5.25%"}, {"smiles": "O=C([C@@H](O)CSc1ccc(Br)cc1)N1CCC(Nc2ccc3[nH]ncc3c2)CC1", "inhibition": "-0.23%"}, {"smiles": "Cc1nn(C)c(C)c1-c1nc(NCCc2ccc(O)cc2)c2ncn(CCN3CCCC3=O)c2n1", "inhibition": "-10.9%"}, {"smiles": "CC(=O)c1cccc(-c2ccc(C(=O)Nc3ccccc3)s2)c1", "inhibition": "-3.18%"}, {"smiles": "CCCNc1nc(N2CCc3ccccc3C2)nc2c1ncn2-c1ccccc1", "inhibition": "6.17%"}, {"smiles": "NS(=O)(=O)c1ccc(Nc2nccc(-c3cccc(Cl)c3)n2)cc1", "inhibition": "-4.08%"}, {"smiles": "CN(C)c1cccc(Nc2ncc(C(=O)Nc3ccc4c(c3)OCO4)s2)c1", "inhibition": "24.2%"}, {"smiles": "CCNc1nc(Nc2cc(OC)c(OC)c(OC)c2)c2ncn(-c3ccsc3)c2n1", "inhibition": "8.63%"}, {"smiles": "c1ccc2[nH]c(CNc3ncnc4nc(Nc5ccncn5)[nH]c34)nc2c1", "inhibition": "-8.27%"}, {"smiles": "COc1ccc(-c2nc(Nc3cc(OC)c(OC)c(OC)c3)c3ncn(C(C)C)c3n2)cc1", "inhibition": "9.01%"}, {"smiles": "COc1cc(-c2cn[nH]c2)ccc1C(=O)NCCc1cccs1", "inhibition": "15.3%"}, {"smiles": "Fc1cnc(Nc2ccc(N3CCNCC3)cc2)cc1-n1cnc(Nc2ccccc2)n1", "inhibition": "56.6% (active)"}, {"smiles": "FC(F)(F)c1cccc(CNc2nc(Nc3ccc(N4CCOCC4)cc3)nc3c2ncn3-c2ccsc2)c1", "inhibition": "41.6% (active)"}, {"smiles": "CCCNC(=O)c1cncc(-c2ccccc2)c1", "inhibition": "-0.96%"}, {"smiles": "O=C(NCc1ccccc1)c1ccnc(Nc2nccc3ccccc23)c1", "inhibition": "-2.15%"}, {"smiles": "Nc1cccc(-c2cncc(C(=O)NCCOc3ccccc3)c2)c1", "inhibition": "1.06%"}, {"smiles": "COc1ccc(CCNc2ncnc3c2nc(Nc2cccc(N(C)C)c2)n3C(C)C)cc1", "inhibition": "27.5%"}, {"smiles": "CN1CCN(c2ccc(-c3cc(Nc4ccc(N5CCOCC5)cc4)nc(N)n3)cc2)CC1", "inhibition": "17.6%"}, {"smiles": "COc1ccc(CCNC(=O)c2ccnc(-c3ccc(C(=O)NC4CC4)cc3)c2)cc1", "inhibition": "-2.59%"}, {"smiles": "CCNc1nc(C(=O)NCc2ccccc2)cs1", "inhibition": "-2.48%"}, {"smiles": "COc1nc(Nc2ccccc2)nc(-c2csc3ccccc23)n1", "inhibition": "-2.87%"}, {"smiles": "c1ccc(CN2CCC(Nc3nc(-c4csc5ccccc45)nc4c3ncn4C3CCCCC3)CC2)cc1", "inhibition": "-20.4%"}, {"smiles": "c1ccc(-n2cnc3c(NCCN4CCOCC4)nc(Nc4ccc(-n5ccnc5)cc4)nc32)cc1", "inhibition": "5.99%"}, {"smiles": "Nc1nc(NCCCN2CCCC2=O)cc(Nc2cnccn2)n1", "inhibition": "0.26%"}, {"smiles": "Nc1nc(NCCO)cc(N2CCOCC2)n1", "inhibition": "-6.61%"}, {"smiles": "COc1cc2nc(Nc3ccc4ncccc4c3)nc(Nc3ccc(NC(C)=O)cc3)c2cc1OC", "inhibition": "35.6% (active)"}, {"smiles": "c1ccc(CCCNc2nccc(Nc3ccncn3)n2)cc1", "inhibition": "12.3%"}, {"smiles": "CCNc1nc(NCCOc2ccccc2)c2ncn(Cc3ccc(C(F)(F)F)cc3)c2n1", "inhibition": "-5.64%"}, {"smiles": "CC(=O)Nc1ccc(Nc2ccnc(N3CCC(N4CCOCC4)CC3)n2)cc1", "inhibition": "-0.1%"}, {"smiles": "CCN(CC)c1nc(NCc2nc3ccccc3[nH]2)nc(N2CCCC2CO)n1", "note": "(stereo unspecified)", "inhibition": "-6.32%"}, {"smiles": "Cn1c(Nc2nc(NCCN3CCOCC3)c3ncn(-c4ccccc4)c3n2)nc2ccccc21", "inhibition": "-13.6%"}, {"smiles": "CCN(CC)CCNC(=O)c1ccc(Nc2cc(Nc3ccccc3C(=O)NC)c(C(F)(F)F)cn2)c(C)c1", "inhibition": "-5.11%"}, {"smiles": "O=C(NCCCN1CCCC1=O)C1CCN(c2ccc(Cl)nn2)CC1", "inhibition": "-13.9%"}, {"smiles": "c1ccc(CNc2nc(Nc3cccnc3)nc3c2ncn3-c2ccccc2)cc1", "inhibition": "8.4%"}, {"smiles": "CN1CCN(c2nc(C3COc4ccccc4O3)nc3ccc(-c4cn[nH]c4)cc23)CC1", "note": "(stereo unspecified)", "inhibition": "41.7% (active)"}, {"smiles": "CC(=O)Nc1ccc(NC(=O)c2csc(-c3c(C)nn(C)c3C)n2)cc1", "inhibition": "11%"}, {"smiles": "CCN(CC)c1nc(NCCCN2CCCC2=O)nc(N2CCC(N3CCOCC3)CC2)n1", "inhibition": "2.42%"}, {"smiles": "CC(=O)Nc1ccc(Nc2nc(N3CCc4ccccc4C3)nc3c2ncn3C(C)C)cc1", "inhibition": "14%"}, {"smiles": "Cc1cc(Nc2ccccc2)nc(NCc2cccnc2)n1", "inhibition": "-4.25%"}, {"smiles": "CN(C)c1cccc(Nc2nc3ccc(C(=O)Nc4ccc(N5CCOCC5)cc4)cc3s2)c1", "inhibition": "29%"}, {"smiles": "CC(C)n1c(Nc2ccccc2)nc2c(NCc3cccc(C(F)(F)F)c3)ncnc21", "inhibition": "-21.3%"}, {"smiles": "O=C(NCCN1CCOCC1)c1ccc2nc(N3CCCC3CO)sc2c1", "note": "(stereo unspecified)", "inhibition": "3.28%"}, {"smiles": "c1cn(-c2ccc(Nc3nc4ncnc(NC5CC5)c4[nH]3)cc2)cn1", "inhibition": "18.6%"}, {"smiles": "Nc1nc(NCc2cccc(C(F)(F)F)c2)cc(NCc2ccc3c(c2)OCO3)n1", "inhibition": "-4.13%"}, {"smiles": "c1ccc(CNc2nc(N3CCN(c4ccccn4)CC3)nc3c2ncn3-c2ccsc2)cc1", "inhibition": "19.3%"}, {"smiles": "O=C(Nc1ccc(N2CCOCC2)cc1)c1cccc(N2CCC(N3CCOCC3)CC2)n1", "inhibition": "13.2%"}, {"smiles": "CN(C)CCCNC(=O)c1ccc2c(c1)CC(c1nc3ccc(-c4ccnc(N)n4)cc3[nH]1)CO2", "note": "(stereo unspecified)", "inhibition": "12.4%"}, {"smiles": "Cc1cc(NC2CCN(Cc3ccccc3)CC2)nc(Nc2ccccc2)n1", "inhibition": "12.7%"}, {"smiles": "c1nc(NC2CC2)c2[nH]c(N3CCN(Cc4ccc5c(c4)OCO5)CC3)nc2n1", "inhibition": "-10.7%"}, {"smiles": "FC(F)(F)c1cccc(CNc2nc(N3CCN(Cc4ccc5c(c4)OCO5)CC3)nc3c2ncn3-c2ccccc2)c1", "inhibition": "36.7% (active)"}, {"smiles": "CNC(=O)c1cc(F)ccc1Nc1cc(Nc2ccc3c(c2)CCC(=O)N3)ncc1C(F)(F)F", "inhibition": "2.41%"}, {"smiles": "FC(F)(F)c1cccc(CNc2ncnc3nc(N4CCC(N5CCOCC5)CC4)[nH]c23)c1", "inhibition": "-8.59%"}, {"smiles": "Cc1noc(C)c1-c1cc(C(=O)NCc2cccc(C(F)(F)F)c2)ccn1", "inhibition": "1.72%"}, {"smiles": "CC(C)n1c(N2CCOCC2)nc2c(Nc3ccc(Oc4ccccc4)cc3)ncnc21", "inhibition": "-3.94%"}, {"smiles": "c1ccc(-c2ncn[nH]2)c(Nc2ccnc(Nc3ccc(N4CCOCC4)cc3)c2)c1", "inhibition": "37% (active)"}, {"smiles": "O=C(Cc1ccc(Br)cc1)N1CCCC(Nc2cccc3cnccc23)C1", "note": "(stereo unspecified)", "inhibition": "-21.7%"}, {"smiles": "NC(=O)c1ccc(-c2ncc(C(=O)NCCOc3ccccc3)s2)cc1", "inhibition": "-1.66%"}, {"smiles": "Cc1cc(NCc2cccnc2)nc(-c2ccc(C(N)=O)cc2)n1", "inhibition": "1.31%"}, {"smiles": "COc1ccc(-c2cc(C(=O)Nc3ccc(N4CCOCC4)cc3)ccn2)cc1", "inhibition": "11.5%"}, {"smiles": "COc1cc2nc(Nc3cccc(N(C)C)c3)nc(Nc3cc(OC)c(OC)c(OC)c3)c2cc1OC", "inhibition": "36.7% (active)"}, {"smiles": "c1ccc(CCNc2nccc(Nc3ccncn3)n2)cc1", "inhibition": "1.01%"}, {"smiles": "c1ccc(OCCNc2nc(N3CCC(N4CCOCC4)CC3)nc3c2ncn3-c2ccccc2)cc1", "inhibition": "8.08%"}, {"smiles": "c1ccc(CN2CCC(Nc3nc(NCc4ccc5c(c4)OCO5)nc4c3ncn4C3CCCCC3)CC2)cc1", "inhibition": "24.9%"}, {"smiles": "O=C(Nc1ccncc1)OC1CCN(C(=O)[C@H](O)COc2ccc(Br)cc2)CC1", "inhibition": "-3.38%"}, {"smiles": "O=C1CCCN1CCCNc1nccc(NC2CCN(Cc3ccccc3)CC2)n1", "inhibition": "-6.87%"}, {"smiles": "Oc1ccc(CCNc2nc(Nc3ccccn3)nc3nc[nH]c23)cc1", "inhibition": "-9.99%"}, {"smiles": "COc1cc2nc(Nc3nccc4ccccc34)nc(Nc3ccccc3)c2cc1OC", "inhibition": "-29.2%"}, {"smiles": "COc1nc(N)nc(-c2csc3ccccc23)n1", "inhibition": "2.99%"}, {"smiles": "c1nc(Nc2ccc(N3CCOCC3)cc2)cc(N2CCOCC2)n1", "inhibition": "3.52%"}, {"smiles": "CCN(CC)C(=O)C1CCCN(c2nccc(NCc3nc4ccccc4[nH]3)n2)C1", "note": "(stereo unspecified)", "inhibition": "4.76%"}]}]}
